Bioassay records: PubChem BioAssay, Broad Institute
Tg IFNy HTS: inhibitors of Toxoplasma gondii growth with IFN-gamma; Toxoplasma gondii growth in IFN-gamma-treated host cells; stronger effect = lower value; activity change, negative = inhibition, % (test concentration not listed); hit rate 3.8% among 69,000; in the data active means activity change below about -70%, passing the limit was not always enough;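 further: host cells are HeLa cells infected with Toxoplasma gondii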
Numbers without * were called inactive. The full list was thinned out, with hits kept by preference.

SMILES | Tg IFNy HTS
C=CCOCC1CN(C(=O)Cc2ccsc2)Cc2nccn2C1 (configuration not stated) | 0
CCN(CC)c1cc(-c2ccccc2)nc(-c2ccc(Br)cc2)n1 | -36
Cc1ccc(-c2nc(C)c(CCNC(=O)C(=O)Nc3ccc(F)cc3F)s2)cc1 | 22
CCc1nc2ccccc2n1CC(=O)Nc1ccc2c(C)cc(C)nc2n1 | -10
Cn1c(=O)c2c(ncn2Cc2ccccc2Cl)n(C)c1=O | -1
Cc1ccc(CN(Cc2cc3cccc(C)c3[nH]c2=O)C(=O)c2ccco2)cc1 | -79*
CCOC(=O)c1c(NC(=O)C2CC(=O)OC23CCCCC3)sc2c1CC(C)(C)OC2 (configuration not stated) | -96*
Clc1ccc(-n2cnnn2)cc1Cl | -15
COCCN1C(=O)N(CC(C)C)C(=O)C12CCN(Cc1cn(C)c3ccccc13)CC2 | 8
Cc1nn(C)c(C)c1CCC(=O)N(C)Cc1cc(C(C)C)no1 | 1
